Giardia killer = kills Giardia lamblia; Giardia lamblia trophozoite viability; activity change, % at 7.66 µM, hits read low; 0.15% of 340,000 active; in the data active = activity change below about -80%; inconclusive = between about -30% and that limit;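 also: parasites exposed to compound for two days anaerobically before the ATP read; % is scaled to controls: 0 for no effect and ±100 for the full control effect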
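Viability, read as ATP luminescence: trophozoites at 100 cells/well, compound added, 48 hrs anaerobic at 37 deg C, then 15-30 min room-temperature development before reading.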
SW480 rereplic = inducers of DNA re-replication in SW480 colon cancer cells; SW480 DNA re-replication, Hoechst DNA content imaging, 48 h; Potency, µM (top dose mostly 46.1 µM), inactives show at the highest dose re-replication activation, actives largely listed as activators; 1.8% of 340,000 active; also: potency is read from the fitted curve at half-maximal effect; % of control where 0% means no effect; nearly all actives have a fitted effect of over 55% in size
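250 cells/well; 23 nL cpd via pin tool; 48 hr, 37 C, 5% CO2; Hoechst 40 min; imager read of total nuclear intensity, ex 405/em 500-530 nm.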
RORgamma inh = inhibitors of mouse ROR gamma transcriptional activity; P51450; Drosophila S2 Gal4-RORgamma UAS-luciferase reporter, 20 h; Potency, µM (titrated, usually from 53.6 µM), without a hit: at the highest dose activity change, negative = inhibition, most hits filed as inhibitors; 5.4% of 310,000 active; AID 2551; also: potency is read from the fitted curve at half-maximal effect; % is scaled to controls: 0 for no effect and ±100 for the full control effect; nearly all actives have a fitted effect of over 60% in size
Target sequence (P51450 whole entry, looked up, the tested form may be a part): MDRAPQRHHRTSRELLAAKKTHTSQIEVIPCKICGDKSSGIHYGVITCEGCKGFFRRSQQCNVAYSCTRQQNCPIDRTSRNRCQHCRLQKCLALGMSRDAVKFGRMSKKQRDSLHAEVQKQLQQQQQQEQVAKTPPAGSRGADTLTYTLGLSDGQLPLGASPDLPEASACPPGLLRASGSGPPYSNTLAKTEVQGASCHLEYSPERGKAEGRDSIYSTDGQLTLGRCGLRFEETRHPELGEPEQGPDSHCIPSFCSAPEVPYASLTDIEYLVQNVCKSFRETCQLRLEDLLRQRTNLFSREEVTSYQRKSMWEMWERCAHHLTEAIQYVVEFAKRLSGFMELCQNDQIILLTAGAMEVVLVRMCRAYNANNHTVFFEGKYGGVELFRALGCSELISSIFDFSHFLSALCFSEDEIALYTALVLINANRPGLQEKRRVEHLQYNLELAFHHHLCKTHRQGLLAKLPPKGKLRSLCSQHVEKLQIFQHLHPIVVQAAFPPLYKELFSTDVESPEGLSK
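Stable Schneider cell line, Gal4 DNA-binding domain fused to ROR gamma, UAS-luciferase. Cmpd 1 hr RT → CuSO4 700 uM final → 20 hr RT → luciferase reagent 10 min → luminescence.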
Gal4-VP16 FLuc = Gal4-VP16 reporter inhibition counter-screen; Drosophila S2 Gal4-VP16 UAS-luciferase, luminescence, 20 h; Potency, µM (top dose mostly 53.6 µM), for the others: at the top dose activity, negative = inhibition, actives largely listed as inhibitors; 3.5% of 310,000 active; AID 2546;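 also: Gal4-VP16 expression switched on by copper sulfate through the metallothionein promoter; potency is read from the fitted curve at half-maximal effect; % is scaled to controls: 0 for no effect and ±100 for the full control effect; nearly all actives have a fitted effect of over 50% in size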
MCF10A rereplic = induces DNA re-replication in MCF 10a normal breast cells. Potency, µM (doses to about 46.1 µM), without a hit: at the top dose activity, positive = re-replication, hits mostly activators. MCF 10A DNA re-replication, Hoechst nuclear intensity, 48 h. 2.9% of 350,000 active. AID 624296; also: potency is read from the fitted curve at half-maximal effect; % of control where 0% means no effect; nearly all actives have a fitted effect of over 50% in size
Chronic BCR inh = blocks chronic active B-cell receptor signaling. ABC-DLBCL IkBa-CBG/CBR reporter, luminescence ratio, 4 h. Potency, µM (series often up to 46.1 µM), without a hit: at the top dose activity change, negative = inhibition, most hits filed as inhibitors. 0.05% of 340,000 active; active = well fitted inhibition curve with a large enough effect in the signal ratio, with a control signal flat, not every such curve was filed as active; inconclusive = small, poorly fitted or top-dose-only effect, or effect the other way, or a change in a side signal; the % refers to the signal ratio;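 also: potency is read from the fitted curve at half-maximal effect; plate controls were basal doxycycline-induced cells for no effect and cells given 10 µM MG132 for full effect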
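TMD8 ABC-DLBCL cells carrying doxycycline-inducible green luciferase fused to IkappaBalpha plus unfused red luciferase were exposed to compounds (up to 46 uM) for 4 hrs at 37C. Activity came from the overlap-corrected green/red luminescence ratio.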
Numbers without * were called inactive; [ ] = another dose, or the depositor's remark. Compounds with a hit are over-represented: about 8.3% of the library has one in this group of screens. Unless noted, calls follow the shape of the dose curve; as a rule, active = well fitted curve in the direction sought with a large enough effect; inconclusive = small, poorly fitted or top-dose-only effect, or another doubt; inactive = no such curve, though single readings can be large; an effect the other way counts as inactive or inconclusive.

Screening COc1cc(C2c3cc4c(cc3OC(NCc3ccccc3)C2C)OCO4)cc(OC)c1OC (centres undefined) returned Giardia killer -17.9, SW480 rereplic 4.61µM* and MCF10A rereplic 1.64µM*.
`Cc1nn(C)c(C)c1C1Nc2ccccc2C(=O)N1O` (centres undefined) gave Giardia killer -13.6, SW480 rereplic -8.2%, RORgamma inh inconclusive, Gal4-VP16 FLuc -0.8%, MCF10A rereplic 7.5% and Chronic BCR inh -5.6%.
`S=C(NCC1CCCO1)NC12CC3CC(CC(C3)C1)C2` (centres undefined) gave Giardia killer 7.8, SW480 rereplic 1.7%, RORgamma inh 0.631µM*, Gal4-VP16 FLuc 5.01µM*, MCF10A rereplic 2.0% and Chronic BCR inh -17.6%.
`CCOC(=O)c1ccc(-n2[nH]c(-c3ccccc3)cc2=O)cc1` gave Giardia killer 14.3, SW480 rereplic 7.1%, RORgamma inh inconclusive, Gal4-VP16 FLuc 5.62µM*, MCF10A rereplic inconclusive and Chronic BCR inh inconclusive.
Screening O=C(NC1CCN(S(=O)(=O)c2ccccc2)CC1)c1cccc(F)c1 returned Giardia killer 6.1, SW480 rereplic 0.5%, RORgamma inh 25.5%, Gal4-VP16 FLuc 0.0%, MCF10A rereplic 0.6% and Chronic BCR inh -0.2%.
CC(=O)c1cccc(N2Cc3ccccc3C2=NC(=O)CCl)c1 was read as Giardia killer -7.9, SW480 rereplic inconclusive, RORgamma inh 2.1%, Gal4-VP16 FLuc inconclusive, MCF10A rereplic inconclusive and Chronic BCR inh -12.8%.
Screening COc1ccccc1/C=C/C=N/NC(=O)CN1CCN(S(=O)(=O)c2ccc(C)cc2)CC1 returned Giardia killer -6.3, SW480 rereplic -28.2%, RORgamma inh 15.8µM*, Gal4-VP16 FLuc inconclusive, MCF10A rereplic -2.5% and Chronic BCR inh -12.3%.
CC1CN(CCS(=O)(=O)c2cc(Cl)ccc2Cl)CC(C)O1 (centres undefined) was read as Giardia killer 6.5, SW480 rereplic inconclusive, RORgamma inh -37.8%, Gal4-VP16 FLuc 7.7%, MCF10A rereplic 2.91µM* and Chronic BCR inh inconclusive.
COC(=O)C#CC(=O)OC was read as RORgamma inh 18.9% and Gal4-VP16 FLuc -10.0%.
Screening CN(C)c1ccc(/C=N/NC(=S)NCc2ccco2)cc1 returned Giardia killer 19.0, SW480 rereplic -1.0%, RORgamma inh 1.78µM*, Gal4-VP16 FLuc 5.01µM*, MCF10A rereplic inconclusive and Chronic BCR inh -13.9%.
CCOC(=O)c1sc2nc3c(SCC(=O)O)cc(C(=O)c4cc(F)ccc4O)cn3c(=O)c2c1C was read as Giardia killer 3.7, SW480 rereplic -0.9%, RORgamma inh -6.7%, Gal4-VP16 FLuc -1.8%, MCF10A rereplic 3.26µM* and Chronic BCR inh 8.7%.
For CCOC(=O)C1(Cc2ccc(OC)cc2)CCN(C(=O)c2ccoc2C)CC1 the results were Giardia killer -1.2, SW480 rereplic -37.3%, RORgamma inh 9.8%, Gal4-VP16 FLuc -14.4%, MCF10A rereplic inconclusive and Chronic BCR inh -4.9%.
For COC(=O)CC1(C(=O)OC)Oc2ccccc2C(=O)N1c1ccc(F)cc1F (centres undefined) the results were Giardia killer 4.5, SW480 rereplic 5.1% and MCF10A rereplic -0.1%.
COCc1nnc(NC(=O)c2ccc(S(=O)(=O)N(C)C3CCCCC3)cc2)o1 was read as Giardia killer -2.6, SW480 rereplic 20.5%, RORgamma inh 1.58µM*, Gal4-VP16 FLuc 4.47µM*, MCF10A rereplic 19.8% and Chronic BCR inh -0.8%.
`CCCCOc1ccc(/C=N/NC(=S)Nc2cccc(C)c2C)cc1` gave Giardia killer -5.3, SW480 rereplic 5.2%, RORgamma inh 1.78µM*, Gal4-VP16 FLuc 3.16µM*, MCF10A rereplic 5.0% and Chronic BCR inh -35.8%.
For CC1(C)CC23C(=O)CCC(O)C2(C)CCC13 (centres undefined) the results were RORgamma inh -15.4% and Gal4-VP16 FLuc -0.7%.
O=C(c1ccccc1)c1ccc(OCC(O)CNCc2cccc(Cl)c2)cc1 (centres undefined) was read as Giardia killer -18.9, SW480 rereplic -3.3%, RORgamma inh -9.0%, Gal4-VP16 FLuc -9.2%, MCF10A rereplic 20.6µM* and Chronic BCR inh -6.7%.
S=C(NCCc1ccccc1)Nc1ccc(N2CCCCC2)cc1 was read as Giardia killer -6.2, SW480 rereplic -13.3%, RORgamma inh 7.94µM*, Gal4-VP16 FLuc inconclusive, MCF10A rereplic 10.8% and Chronic BCR inh 7.4%.
CC(C)(C)OC(=O)[C@H](Cc1ccccc1)NC(=O)c1nc[nH]c1C(=O)N1CCc2ccccc2C1 was read as Giardia killer 13.2, SW480 rereplic -0.8%, RORgamma inh inconclusive, Gal4-VP16 FLuc inconclusive, MCF10A rereplic inconclusive and Chronic BCR inh 12.3%.
Screening CCOC(=O)c1c(C)[nH]c(C)c1S(=O)(=O)N1CCCC(C(=O)N2CCN(c3cc(C)ccc3C)CC2)C1 (centres undefined) returned Chronic BCR inh 2.9%.
`Cc1ccc2sc(N3CCN(C(=O)c4ccc([N+](=O)[O-])o4)CC3)nc2c1C` gave Giardia killer -29.4, SW480 rereplic 1.9%, MCF10A rereplic inconclusive and Chronic BCR inh 7.8%.
`CCCCCCC(C)NC(=S)Nc1cc(S(=O)(=O)N(C)C)ccc1C` (centres undefined) gave Giardia killer -2.1, SW480 rereplic inconclusive, RORgamma inh 12.6µM*, Gal4-VP16 FLuc inconclusive, MCF10A rereplic 18.4µM* and Chronic BCR inh -9.3%.
`O=c1cc(-c2ccc(Cl)cc2)oc(=O)[nH]1` gave Giardia killer 0.5, SW480 rereplic -0.4%, RORgamma inh -0.3%, Gal4-VP16 FLuc 3.3%, MCF10A rereplic -0.1% and Chronic BCR inh inconclusive.
Screening CCNC(=O)N1c2ccc(OCC)cc2C(C)=CC1(C)C returned Giardia killer -8.0, SW480 rereplic 18.6%, RORgamma inh 1.7%, Gal4-VP16 FLuc -2.6%, MCF10A rereplic 14.1µM* and Chronic BCR inh inconclusive.
Screening CCCn1c(=O)c(C(=O)Nc2cccc(C)n2)c(O)c2ccccc21 returned Giardia killer 6.9, SW480 rereplic -0.8%, RORgamma inh 27.8%[1.91 µM], Gal4-VP16 FLuc inconclusive, MCF10A rereplic 12.5% and Chronic BCR inh -0.3%.
For Cc1ccccc1OCC(=O)N/N=C/c1cn(C)c2ccccc12 the results were Giardia killer -5.0, SW480 rereplic 0.2%, RORgamma inh inconclusive, Gal4-VP16 FLuc -10.0%, MCF10A rereplic -0.9% and Chronic BCR inh -5.5%.
`CCOc1ccccc1NC(=O)COC(=O)c1cc[n+]([O-])cc1` gave Giardia killer 11.0, SW480 rereplic -1.8%, RORgamma inh 8.0%, Gal4-VP16 FLuc -3.4%, MCF10A rereplic 0.6% and Chronic BCR inh -0.3%.
Screening CC1CCCCC1NC(=O)c1ccc(NS(=O)(=O)c2ccc3[nH]c(=O)[nH]c3c2)cc1 (centres undefined) returned Giardia killer -9.9, SW480 rereplic -0.5%, MCF10A rereplic -0.5% and Chronic BCR inh inconclusive.

Screening data: PubChem BioAssay, National Center for Advancing Translational Sciences (NCATS)
